Measured values from PubChem BioAssay (Tox21).
A number with no mark means an inactive call. Records with an inconclusive call do not appear. Where a call stands in place of a potency, no number is given. Calls of active or inactive are those of the source. Unless noted, the call rests on the fitted dose curve.

Experiments:
[1] = Nuclear factor erythroid 2-related factor 2/antioxidant responsive element (Nrf2/ARE) small molecule agonists: qHTS cell viability counter screen in human keratinocytes (AID 1919968; active means well fitted curve in the direction sought with a large enough effect in the repeat runs; an effect the other way counts as inactive or inconclusive; further: nearly all actives have a fitted effect of over 55% in size; further: potency means the concentration at half of the fitted maximal effect)
Outline: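 HaCaT ARE reporter line, 1,500 cells/well; 5 h settle, 37 C/5% CO2; cpd in DMSO pinned; 23 h exposure; CellTiter-Fluor, 1 h; fluorescence.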

[2] = Nuclear factor erythroid 2-related factor 2/antioxidant responsive element (Nrf2/ARE) small molecule agonists: luciferase reporter gene qHTS assay in human keratinocytes (AID 1919969); further: nearly all actives have a fitted effect of over 35% in size; further: potency means the concentration at half of the fitted maximal effect
[3] = molecular target: Gonadotropin-releasing hormone receptor (Homo sapiens) (UniProt P30968); test: Human gonadotropin-releasing hormone receptor (GnRHR) small molecule agonists, calcium flux assay in GnRHR-HEK293 cells (AID 1920063); further: nearly all actives have a fitted effect of over 35% in size; further: potency means the concentration at half of the fitted maximal effect
Outline: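 GnRHR-HEK293, 1500 cells/well, 18 h 37 C/5% CO2; Ca dye 1 h 37 C; cpd pinned (DMSO), agonist mode; kinetic FL 480/540, 3 min, 1 s reads; 15 conc, n=3.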

[4] = molecular target: KiSS-1 receptor (Homo sapiens) (UniProt Q969F8); test: Human kisspeptin (KISS1R) small molecule agonists, calcium flux assay in KISS1R-HEK293 cells (AID 1920064; active means well fitted curve in the direction sought with a large enough effect in the repeat runs; an effect the other way counts as inactive or inconclusive)
Outline: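 Stable human KISS1R HEK293 line; 18 h plating, 37 C/5% CO2; calcium dye 1 h 37 C; compound pin transfer; kinetic fluorescence Ex/Em 480/540, 3 min.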

[5] = G protein-coupled receptor (GPCR) small molecule agonists, calcium flux assay: HEK293 wild type cell line counter screen (AID 1920065)
Outline: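 Kinetic fluorescence at Ex/Em 480/540, recorded every second over 3 min, served as the read-out after compound addition. Each compound was tested at 15 concentrations in triplicate on cells pre-loaded with calcium dye for 1 h.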

[6] = p53 small molecule agonists, cell-based qHTS assay with human liver microsomes (AID 1963577);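 further: p53 response element beta-lactamase reporter cells with liver microsomes plus NADPH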
Outline: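 Metabolically competent format: test substances, human liver microsomes and NADPH (both 0.5 mg/mL final) incubated with p53RE-bla cells 16 h at 37 C. Beta-lactamase reporter signal then quantified by fluorescence.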

[7] = p53 small molecule agonists, cell-based qHTS assay with rat liver microsomes (AID 1963578)
Outline: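 Each plate received p53RE-bla cells, then compound, then rat liver microsomes and NADPH (both 0.5 mg/mL final). Plates were held 16 h at 37 C, and beta-lactamase activity was detected with LiveBLAzer over 2 h.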

[8] = p53 small molecule agonists, cell-based qHTS assay with rat liver microsomes: qHTS cell viability counter screen (AID 1963580); further: nearly all actives have a fitted effect of over 45% in size; further: potency means the concentration at half of the fitted maximal effect
Outline: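 Viability is assessed in parallel with the p53 reporter read: HCT-116 p53RE-bla cells receive compounds plus rat microsomes and NADPH (0.5 mg/mL final apiece), incubate 16 h at 37 C, and then CellTiter-Glo luminescence is recorded.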

[9] = p53 small molecule agonists, cell-based qHTS assay: qHTS cell viability counter screen (AID 1963581); further: nearly all actives have a fitted effect of over 45% in size; further: potency means the concentration at half of the fitted maximal effect
Outline: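 HCT-116 p53RE-bla cells, 4,000/well, plated 5 h before compound pin transfer; 16 h at 37 C; bla substrate 2 h RT; then CellTiter-Glo, 30 min RT, luminescence.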

[10] = p53 small molecule agonists, cell-based qHTS assay (AID 1963582; active means well fitted activation curve with a large enough effect in the signal ratio in the repeat runs, not every such curve was filed as active; the % refers to the signal ratio)
Outline: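 Reporter line: p53RE-bla. Pre-incubation 5 h, 37 C, 5% CO2; compound (DMSO, pin tool) 16 h, 37 C; B/G FRET substrate 2 h RT; fluorescence intensity read.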

[11] = molecular target: 5-hydroxytryptamine receptor 2A (Homo sapiens) (UniProt P28223); test: 5-hydroxytryptamine receptor 2A (HTR2A) small molecule antagonists, cell-based qHTS assay (AID 1963586); further: nearly all actives have a fitted effect of over 45% in size; further: potency means the concentration at half of the fitted maximal effect
Outline: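 Antagonist-mode intracellular calcium assay: DOI (4 nM) added after 5 min compound pre-incubation at room temperature to dye-loaded HTR2A-CHO cells. Fluorescence followed for 3 min, sampled every second.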

[12] = molecular target: 5-hydroxytryptamine receptor 2A (Homo sapiens) (UniProt P28223); test: 5-hydroxytryptamine receptor 2A (HTR2A) small molecule agonists, cell-based qHTS assay (AID 1963587); further: nearly all actives have a fitted effect of over 30% in size; further: potency means the concentration at half of the fitted maximal effect
Outline: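 CHO cells stably expressing human HTR2A, plated 18 h, loaded with calcium dye 1 h at 37 C. Agonist mode: compounds added and intracellular calcium fluorescence recorded kinetically for 2 min at 1 sec intervals.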

[13] = molecular target: Muscarinic acetylcholine receptor M1 (Homo sapiens) (UniProt P11229); test: Cholinergic receptor muscarinic 1 (CHRM1) small molecule agonists, cell-based qHTS assay (AID 1963589); further: nearly all actives have a fitted effect of over 35% in size
Outline: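 Human M1 in stable CHO line; 18 h plating, 1 h dye load 37 C; cpd added (agonist mode); Ca2+ fluorescence kinetic read, 1 s intervals; 15 conc, 3 runs.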

[14] = cAMP Responsive Elements (CRE) small molecule antagonists, cell-based qHTS assay (AID 1963591; active means well fitted inhibition curve with a large enough effect in the signal ratio in the repeat runs, not every such curve was filed as active; the % refers to the signal ratio)
Outline: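 Beta-lactamase reporter read by FRET substrate (LiveBLAzer B/G) after 2 h at room temperature. CRE-bla HEK293T cells had received compound plus 0.25 uM (final) NKH477 for 3 h at 37 °C.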

[15] = molecular target: D(2) dopamine receptor (Homo sapiens) (UniProt P14416); test: Dopamine D2 receptor (DRD2) small molecule agonists, cell-based qHTS assay (AID 1963594); further: nearly all actives have a fitted effect of over 35% in size
Outline: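 HEK293 cells stably expressing human DRD2, pre-treated with PDE inhibitor Ro20-1724 (0.1 mM final) and compound 10 min at room temperature, then stimulated with NKH477 (200nM […]) for 30 min. cAMP read by HTRF (665/620 nm).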

[16] = cAMP Responsive Elements (CRE) small molecule agonists, cell-based qHTS assay (AID 1963590)
Outline: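 HEK 293T CRE-bla, 2,000 cells/well, 18 h preincubation 37 C/5% CO2; cpds (DMSO) pinned, 3 h; LiveBLAzer B/G FRET substrate, 2 h RT.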

[17] = molecular target: D(2) dopamine receptor (Homo sapiens) (UniProt P14416); test: Dopamine D2 receptor (DRD2) small molecule antagonists, cell-based qHTS assay (AID 1963595; active means well fitted inhibition curve with a large enough effect in the signal ratio in the repeat runs, with a control signal flat; the % refers to the signal ratio)
Outline: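 Cells were plated and grown for 24 h at 37 °C. Ro20-1724 (0.1 mM final) went in first, then compound for 10 min. NKH477 (200 nM) with quinpirole (12 nM) followed for 30 min at RT, then HTRF detection reagents for 1 h.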

[18] = molecular target: Muscarinic acetylcholine receptor M1 (Homo sapiens) (UniProt P11229); test: Cholinergic receptor muscarinic 1 (CHRM1) small molecule antagonists, cell-based qHTS assay (AID 1963588); further: nearly all actives have a fitted effect of over 40% in size
Outline: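 CHRM1-CHO calcium-flux assay, antagonist mode. Cells were seeded 18 h, dye-loaded 1 h at 37 C and given compound for 5 min at RT, then acetylcholine was added at 50nM. FDSS fluorescence was read 3 min; 15 concentrations, three runs.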

[19] = molecular target: Beta-2 adrenergic receptor (Homo sapiens) (UniProt P07550); test: Adrenergic beta2 receptor (ADRB2) small molecule antagonists, cell-based qHTS assay (AID 1963592); further: nearly all actives have a fitted effect of over 50% in size; further: potency means the concentration at half of the fitted maximal effect
Outline: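 Cells (CHO, stable ADRB2 overexpression) incubated 18-20hr at 37C; compounds added from DMSO; agonist mix (1nM isoproterenol, 100uM IBMX, 25uM Ro-20-1724) added; 0.5hr RT; d2-cAMP and anti-cAMP-cryptate added; 1hr RT; 665/615 nm read.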

[20] = molecular target: Beta-2 adrenergic receptor (Homo sapiens) (UniProt P07550); test: Adrenergic beta2 receptor (ADRB2) small molecule agonists, cell-based qHTS assay (AID 1963593);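 further: CHO cells stably overexpressing human ADRB2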
Outline: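 CHO cells stably over-expressing ADRB2 were plated overnight at 37C, then dosed with compounds plus a stimulation mix containing 100uM IBMX and 25uM Ro-20-1724 for 0.5hr at room temperature. cAMP was measured by HTRF competition, 1hr.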

Sequence of Muscarinic acetylcholine receptor M1 (Homo sapiens) (P11229 whole entry, looked up): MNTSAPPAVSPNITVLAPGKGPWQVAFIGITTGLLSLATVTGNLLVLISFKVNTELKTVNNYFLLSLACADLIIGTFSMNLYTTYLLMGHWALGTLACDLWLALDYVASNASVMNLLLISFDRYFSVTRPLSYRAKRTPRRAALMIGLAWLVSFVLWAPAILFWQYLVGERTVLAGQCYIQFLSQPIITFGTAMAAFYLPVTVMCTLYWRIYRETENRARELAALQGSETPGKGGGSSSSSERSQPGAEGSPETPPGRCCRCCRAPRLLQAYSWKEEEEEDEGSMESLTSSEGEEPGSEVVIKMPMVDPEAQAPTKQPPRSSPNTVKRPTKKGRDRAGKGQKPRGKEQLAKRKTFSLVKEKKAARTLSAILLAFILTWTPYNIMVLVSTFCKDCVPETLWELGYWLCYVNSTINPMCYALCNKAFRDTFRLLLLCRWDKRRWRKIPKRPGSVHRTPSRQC
Sequence of KiSS-1 receptor (Homo sapiens) (Q969F8 whole entry, looked up): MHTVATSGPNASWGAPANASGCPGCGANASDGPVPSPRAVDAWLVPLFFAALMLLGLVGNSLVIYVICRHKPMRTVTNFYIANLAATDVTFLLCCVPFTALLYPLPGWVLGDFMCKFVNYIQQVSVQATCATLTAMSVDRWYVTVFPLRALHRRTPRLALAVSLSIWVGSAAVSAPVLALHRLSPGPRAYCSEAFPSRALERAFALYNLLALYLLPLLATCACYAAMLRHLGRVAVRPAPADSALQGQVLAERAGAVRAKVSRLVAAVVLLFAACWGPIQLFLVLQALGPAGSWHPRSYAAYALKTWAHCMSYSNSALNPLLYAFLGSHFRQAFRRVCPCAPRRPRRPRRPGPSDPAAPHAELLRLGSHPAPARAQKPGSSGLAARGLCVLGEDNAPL
Sequence of Beta-2 adrenergic receptor (Homo sapiens) (P07550 whole entry, looked up): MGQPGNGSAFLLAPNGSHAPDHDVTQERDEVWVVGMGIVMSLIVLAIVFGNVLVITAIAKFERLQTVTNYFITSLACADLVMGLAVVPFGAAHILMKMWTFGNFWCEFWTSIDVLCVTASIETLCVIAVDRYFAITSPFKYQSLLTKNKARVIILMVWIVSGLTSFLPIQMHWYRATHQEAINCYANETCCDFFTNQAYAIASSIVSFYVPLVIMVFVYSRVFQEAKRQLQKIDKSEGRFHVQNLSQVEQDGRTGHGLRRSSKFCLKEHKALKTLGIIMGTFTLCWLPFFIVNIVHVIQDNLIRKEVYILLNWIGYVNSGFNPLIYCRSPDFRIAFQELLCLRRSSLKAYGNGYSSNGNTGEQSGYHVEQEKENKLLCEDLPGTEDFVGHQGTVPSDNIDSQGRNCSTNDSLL
Sequence of D(2) dopamine receptor (Homo sapiens) (P14416 whole entry, looked up): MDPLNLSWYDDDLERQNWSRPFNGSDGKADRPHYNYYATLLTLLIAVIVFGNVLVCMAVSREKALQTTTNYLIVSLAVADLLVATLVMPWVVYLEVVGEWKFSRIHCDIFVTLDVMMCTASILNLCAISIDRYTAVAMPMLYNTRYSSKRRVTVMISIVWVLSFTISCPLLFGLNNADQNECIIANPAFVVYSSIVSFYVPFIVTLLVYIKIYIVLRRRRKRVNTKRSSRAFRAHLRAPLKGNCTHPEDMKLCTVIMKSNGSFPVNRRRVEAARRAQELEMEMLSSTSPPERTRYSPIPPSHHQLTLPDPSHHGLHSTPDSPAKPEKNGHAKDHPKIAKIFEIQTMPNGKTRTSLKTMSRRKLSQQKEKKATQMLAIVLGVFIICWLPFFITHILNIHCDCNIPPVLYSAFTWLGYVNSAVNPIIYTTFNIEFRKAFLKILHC
Sequence of Gonadotropin-releasing hormone receptor (Homo sapiens) (P30968 whole entry, looked up): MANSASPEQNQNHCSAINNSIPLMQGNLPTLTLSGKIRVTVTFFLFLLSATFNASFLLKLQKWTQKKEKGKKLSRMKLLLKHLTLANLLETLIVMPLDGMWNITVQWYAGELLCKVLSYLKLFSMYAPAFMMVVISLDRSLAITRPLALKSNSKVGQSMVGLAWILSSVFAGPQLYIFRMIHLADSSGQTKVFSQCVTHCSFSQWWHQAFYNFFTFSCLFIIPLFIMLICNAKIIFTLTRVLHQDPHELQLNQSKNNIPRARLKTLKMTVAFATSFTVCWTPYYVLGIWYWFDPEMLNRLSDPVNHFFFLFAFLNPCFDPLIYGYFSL
Sequence of 5-hydroxytryptamine receptor 2A (Homo sapiens) (P28223 whole entry, looked up): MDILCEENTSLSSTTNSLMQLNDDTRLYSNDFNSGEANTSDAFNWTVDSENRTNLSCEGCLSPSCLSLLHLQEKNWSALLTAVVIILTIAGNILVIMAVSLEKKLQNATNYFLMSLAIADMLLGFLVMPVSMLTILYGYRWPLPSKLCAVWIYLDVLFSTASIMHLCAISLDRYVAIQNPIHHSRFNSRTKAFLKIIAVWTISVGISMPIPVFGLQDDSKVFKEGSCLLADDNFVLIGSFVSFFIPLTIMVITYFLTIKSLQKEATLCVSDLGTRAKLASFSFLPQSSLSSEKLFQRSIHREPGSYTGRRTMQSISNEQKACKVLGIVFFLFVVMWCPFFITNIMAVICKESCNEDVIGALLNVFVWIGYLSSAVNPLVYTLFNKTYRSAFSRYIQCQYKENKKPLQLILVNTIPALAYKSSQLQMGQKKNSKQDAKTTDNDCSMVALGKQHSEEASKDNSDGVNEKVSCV

Compound | Potency [1] | Potency [2] | Potency [3] | outcome [4] | outcome [5] | Potency [6] | Potency [7] | Potency [8] | Potency [9] | Potency [10] | Potency [11] | Potency [12] | Potency [13] | Potency [14] | Potency [15] | Potency [16] | Potency [17] | Potency [18] | Potency [19] | Potency [20]
Oc1ccc(C(O)CNCCCCCCNCC(O)c2ccc(O)c(O)c2)cc1O (configuration not stated) | inactive | inactive | 0.0756 µM (active) | inactive | inactive | inactive | inactive | inactive | inactive | inactive | inactive | inactive | inactive | inactive | inactive | – | – | – | – | –
CC(=O)Nc1ccc(C)cc1C | inactive | inactive | inactive | inactive | inactive | inactive | inactive | inactive | inactive | inactive | inactive | inactive | inactive | inactive | inactive | inactive | inactive | – | – | –
O=C(Nc1ccccc1)c1ccccc1O | inactive | 61.1 µM (active) | inactive | inactive | inactive | inactive | inactive | inactive | inactive | inactive | inactive | – | inactive | inactive | inactive | inactive | – | inactive | – | –
Nc1ccccc1S(=O)(=O)c1ccccc1 | inactive | inactive | inactive | inactive | inactive | inactive | inactive | inactive | inactive | inactive | – | – | inactive | inactive | inactive | inactive | inactive | inactive | inactive | –
Cc1cc2c(OCC(CNC(C)(C)C)OC(=O)c3ccccc3)cccc2[nH]1 (configuration not stated) | inactive | inactive | inactive | inactive | inactive | inactive | inactive | inactive | inactive | inactive | – | – | – | – | inactive | inactive | inactive | – | 0.168 µM (active) | –
CCCCCCC/C=C/C=O | inactive | inactive | inactive | inactive | inactive | inactive | inactive | inactive | inactive | inactive | inactive | inactive | inactive | inactive | inactive | – | inactive | – | inactive | inactive
CC(C)=CC(=O)C=C(C)C | inactive | inactive | inactive | inactive | inactive | inactive | inactive | inactive | inactive | inactive | – | – | inactive | inactive | inactive | inactive | – | inactive | inactive | inactive
CCN(CC)c1ccc(C(=C2C=CC(=[N+](CC)CC)C=C2)c2ccc(S(=O)(=O)O)cc2S(=O)(=O)[O-])cc1 | 24.3 µM (active) | inactive | inactive | inactive | inactive | inactive | inactive | 18.2 µM (active) | 9.13 µM (active) | inactive | inactive | – | inactive | inactive | – | inactive | – | inactive | – | –
Cc1ccc2c(c1)c1c3n2CCNC3CCC1 (configuration not stated) | inactive | inactive | inactive | inactive | inactive | inactive | inactive | inactive | – | inactive | 18.3 µM (active) | – | inactive | inactive | inactive | inactive | inactive | inactive | inactive | –
On1nnc2ccccc21 | inactive | inactive | inactive | inactive | inactive | inactive | inactive | inactive | inactive | – | inactive | inactive | inactive | inactive | inactive | inactive | inactive | inactive | – | –
O=C(O)Cc1ccccc1Oc1ccc(Cl)cc1Cl | inactive | inactive | inactive | inactive | inactive | inactive | inactive | inactive | inactive | – | – | inactive | inactive | inactive | inactive | – | inactive | inactive | – | inactive
CCCCCCCCCCCCCC(=O)OCC | inactive | inactive | inactive | inactive | inactive | inactive | inactive | inactive | inactive | – | inactive | inactive | inactive | inactive | inactive | inactive | inactive | inactive | inactive | inactive
CC(C)C(=O)Nc1cccc(C(F)(F)F)c1 | inactive | inactive | inactive | inactive | inactive | inactive | inactive | inactive | inactive | – | inactive | inactive | inactive | inactive | inactive | inactive | inactive | inactive | inactive | –
CCCC(=O)c1cc(O)c(O)cc1O | 9.69 µM (active) | 4.86 µM (active) | inactive | inactive | inactive | inactive | inactive | inactive | – | – | inactive | 0.436 µM (active) | – | – | – | – | – | inactive | – | –
